Reference: PubChem BioAssay (NCATS)
Records with an inconclusive call do not appear. Activity calls are given as the source filed them. Unless noted, the call rests on the fitted dose curve; in most records, active means well fitted curve in the direction sought with a large enough effect; inconclusive means small, poorly fitted or top-dose-only effect, or another doubt; inactive means no such curve, though single readings can be large; an effect the other way counts as inactive or inconclusive.

Tests used:
[1] = qHTS assay for measurement of the activity of small molecule inhibitors on Zika virus induced Caspase-3 activity in human iPSC derived neural progenitor cells (hNPCs) (AID 1224857); further: nearly all actives have a fitted effect of over 65% in size
Summary of the method: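 Human iPSC-derived neural progenitor cells pretreated 1 hr with compounds, then infected with Zika virus (2 FFU/cell) for 6 hours at 37 C. Caspase-3/7 measured by Caspase-Glo luminescence; % inhibition calculated from induction scaled to uninfected (0%) and infected (100%) wells.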

[2] = qHTS assay for measurement of the activity of small molecule inhibitors on Zika virus induced Caspase-3 activity in human astrocytoma cells (AID 1224859)
Summary of the method: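 SNB-19 astrocytoma cells, 250/well, pretreated 1 h with compounds, then Zika virus at 2 FFU/cell for 6 h at 37 C; Caspase-Glo 3/7 luminescence after 30 min; percent inhibition normalised to uninfected and infected controls.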

[3] = qHTS assay to identify small molecule inhibitors of chordoma cells - UCH-1 (AID 1259355); further: nearly all actives have a fitted effect of over 55% in size
Summary of the method: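 A 48hr growth-inhibition format: each drug tested at 15 concentrations together with added auranofin, camptothecin, doxorubicin, rubitecan and topotecan, with cell viability quantified as CellTiter-Glo luminescence.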

[4] = qHTS assay to identify small molecule inhibitors of chordoma cells - UCH-2 (AID 1259356); further: series mostly up to about 46 µM
[5] = Natriuretic polypeptide receptor (hNpr1) antagonism - Pilot counterscreen GloSensor control cell line (AID 1347045; calls by dose curve; further: series mostly up to about 38 µM)
Summary of the method: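 Control counterscreen: luciferase cGMP-biosensor HEK293 cells (no Npr1) received compound for 30 min at room temperature after GloSensor substrate loading. Luminescence was measured before and 20 min after soluble guanylyl cyclase activation by 50 uM nitroprusside.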

[6] = target: Atrial natriuretic peptide receptor 2 (Homo sapiens) (UniProt P20594); test: Natriuretic polypeptide receptor (hNpr2) antagonism - Pilot subtype selectivity assay (AID 1347050; calls by dose curve)
Summary of the method: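 Read-out: GloSensor luminescence (CCD imager), baseline vs post-stimulation. HEK293 cells expressing hNpr2; compounds pre-incubated 30-50 min at ambient temperature; hNppC 1 nM final, 20 min.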

[7] = NS1 protein of Zika virus - qHTS assay to identify small molecule inhibitors in human HEK 293 cells (AID 1347053); further: series mostly up to about 46 µM; nearly all actives have a fitted effect of over 55% in size
Summary of the method: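 Compound-treated (1 h pre-infection) HEK 293 cells infected with ZIKV MR766, MOI = 0.5; after 24 h at 37 C, NS1 read by TR-FRET; data normalized to uninfected and infected controls.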

[8] = target: T1, Tyrosine-protein phosphatase non-receptor type substrate 1 (Homo sapiens) + Leukocyte surface antigen CD47 (Homo sapiens) (UniProt P78324+Q08722); test: CD47-SIRPalpha protein protein interaction - LANCE assay qHTS validation (AID 1347057; active means well fitted curve in the direction sought with a large enough effect in the signal ratio, with a control signal flat, not every such curve was filed as active; the % refers to the signal ratio; further: series mostly up to about 38 µM)
Summary of the method: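 Inhibition of soluble CD47/SIRPalpha ectodomain association by titrated compounds, measured as 665/615 nm time-resolved FRET ratio after sequential 30 min room-temperature incubations.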

[9] = target: T1, Tyrosine-protein phosphatase non-receptor type substrate 1 (Homo sapiens) + Leukocyte surface antigen CD47 (Homo sapiens); test: CD47-SIRPalpha protein protein interaction - HTRF assay qHTS validation (AID 1347058; active means well fitted curve in the direction sought with a large enough effect in the signal ratio, not every such curve was filed as active; the % refers to the signal ratio; further: series mostly up to about 38 µM)
Summary of the method: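 Soluble extracellular domains (6His-CD47, Avi-tag-biotinylated SIRPalpha) in PBS pH 7.4 with 0.05% IGEPAL CA-630. Compounds were preincubated 30 min at RT with CD47 and anti-His-Eu, then SIRPalpha and SAV-XL665 were added. TR-FRET 665/615 ratio.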

[10] = target: T1, Tyrosine-protein phosphatase non-receptor type substrate 1 (Homo sapiens) + Leukocyte surface antigen CD47 (Homo sapiens); test: CD47-SIRPalpha protein protein interaction - Alpha assay qHTS validation (AID 1347059);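 further: bead proximity luminescence from CD47 binding SIRPalpha after compound preincubation with SIRPalpha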
Summary of the method: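 In PBS (pH 7.4) with 0.05% IGEPAL CA-630, compound is preincubated with biotin-Avi-SIRPalpha ectodomain before His-CD47 ectodomain and affinity beads are added. Light-protected room-temperature incubations; AlphaScreen readout.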

[11] = qHTS of pediatric cancer cell lines to identify multiple opportunities for drug repurposing: Primary screen for TC32 cells (AID 1347089); further: nearly all actives have a fitted effect of over 60% in size
Summary of the method: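 Luminescent CellTiter-Glo read-out of metabolically active TC32 cells after 48 h compound exposure. Primary: MIPE 11-point, 0.78 nM–46 µM; NPC 8-point, 0.59 nM–46 µM. Confirmatory: 11-point dilutions.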

[12] = qHTS of pediatric cancer cell lines to identify multiple opportunities for drug repurposing: Primary screen for DAOY cells (AID 1347090); further: series mostly up to about 46 µM; nearly all actives have a fitted effect of over 55% in size
Summary of the method: (§1)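 Eight- or eleven-point concentration series, 48 h treatment at 37 degrees C in growth media; readout CellTiter-Glo luminescence. Potency and efficacy were taken from the concentration-response curves.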

[13] = qHTS of pediatric cancer cell lines to identify multiple opportunities for drug repurposing: Primary screen for SJ-GBM2 cells (AID 1347091)
Summary of the method: as §1

[14] = target: Atrial natriuretic peptide receptor 1 (Homo sapiens) (UniProt P16066); test: Natriuretic polypeptide receptor (hNpr1) antagonism - Pilot screen (AID 1347049; calls by dose curve;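 further: HEK293 cells with hNpr1 and GloSensor cGMP luciferase stimulated by 0.1 nM hNppA; agonist-evoked cGMP luminescence read 20 min after hNppA addition; series mostly up to about 58 µM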)
Summary of the method: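 Cells expressing receptor plus cGMP biosensor are seeded and incubated overnight at 37C, then loaded with GloSensor reagent (2% final) at room temperature for 2 h. Library compounds go on for 30 min. A pre-read precedes agonist (hNppA, 0.1 nM final) and a 20-min readout.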

[15] = target: Parathyroid hormone/parathyroid hormone-related peptide receptor (Homo sapiens) (UniProt Q03431); test: qHTS for PTHR1 Agonists: Optimization Screen against the NCGC LOPAC library (AID 1347079);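 further: GloSensor cAMP luminescence in HEK-293 GP2 cells expressing human PTHR1 with IBMX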
Summary of the method: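 HEK-293 GP2 cells, PTHR1 + GloSensor cAMP; 3000 cells/well, o/n. Luciferin + IBMX 0.5mM each (stock), 1 hr 37C. Cpd titration, 1 hr 37C. Lum after 15 min RT. Ctrl M-PTH(1-15) top 10uM.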

Measured: Potency

Parathyroid hormone/parathyroid hormone-related peptide receptor (Homo sapiens), sequence (Q03431 whole entry, looked up): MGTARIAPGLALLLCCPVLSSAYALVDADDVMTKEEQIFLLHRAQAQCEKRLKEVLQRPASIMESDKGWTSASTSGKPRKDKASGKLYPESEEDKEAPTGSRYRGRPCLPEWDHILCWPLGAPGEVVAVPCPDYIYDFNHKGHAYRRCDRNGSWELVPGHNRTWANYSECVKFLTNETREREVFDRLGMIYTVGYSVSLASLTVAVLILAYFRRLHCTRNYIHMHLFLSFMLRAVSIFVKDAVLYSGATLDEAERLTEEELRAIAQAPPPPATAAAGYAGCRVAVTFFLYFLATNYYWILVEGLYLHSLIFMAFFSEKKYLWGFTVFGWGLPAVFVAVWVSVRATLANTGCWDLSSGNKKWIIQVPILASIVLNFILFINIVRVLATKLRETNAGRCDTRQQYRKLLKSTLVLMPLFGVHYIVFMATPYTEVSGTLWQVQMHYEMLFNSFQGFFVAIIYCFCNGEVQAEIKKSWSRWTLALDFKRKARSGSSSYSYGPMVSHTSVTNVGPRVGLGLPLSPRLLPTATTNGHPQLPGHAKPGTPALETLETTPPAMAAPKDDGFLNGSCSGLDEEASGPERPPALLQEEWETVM
T1 sequence (P78324 whole entry, looked up, the tested form may be a part): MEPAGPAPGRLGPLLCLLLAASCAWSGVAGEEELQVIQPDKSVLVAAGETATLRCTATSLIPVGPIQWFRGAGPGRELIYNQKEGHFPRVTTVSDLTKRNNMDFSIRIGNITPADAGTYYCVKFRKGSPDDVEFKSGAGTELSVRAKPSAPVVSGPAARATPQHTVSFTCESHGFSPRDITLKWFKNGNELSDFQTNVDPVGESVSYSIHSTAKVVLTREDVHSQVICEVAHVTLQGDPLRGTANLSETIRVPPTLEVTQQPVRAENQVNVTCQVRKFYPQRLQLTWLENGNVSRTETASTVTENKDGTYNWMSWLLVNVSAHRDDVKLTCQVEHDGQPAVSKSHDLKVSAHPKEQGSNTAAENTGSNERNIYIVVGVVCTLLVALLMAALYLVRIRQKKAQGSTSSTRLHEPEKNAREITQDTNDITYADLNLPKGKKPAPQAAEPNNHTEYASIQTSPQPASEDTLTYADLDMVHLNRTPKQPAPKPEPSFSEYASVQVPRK
T1 sequence (Q08722 whole entry, looked up, the tested form may be a part): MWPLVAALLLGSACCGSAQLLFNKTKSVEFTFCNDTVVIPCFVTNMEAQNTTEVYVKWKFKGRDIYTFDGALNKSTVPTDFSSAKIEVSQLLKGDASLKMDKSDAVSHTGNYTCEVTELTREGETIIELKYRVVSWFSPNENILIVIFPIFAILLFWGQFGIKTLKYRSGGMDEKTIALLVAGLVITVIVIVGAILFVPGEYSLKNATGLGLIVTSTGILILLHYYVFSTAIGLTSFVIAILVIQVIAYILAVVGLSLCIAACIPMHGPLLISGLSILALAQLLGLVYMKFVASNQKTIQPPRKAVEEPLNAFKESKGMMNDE
Atrial natriuretic peptide receptor 2 (Homo sapiens), sequence (P20594 whole entry, looked up): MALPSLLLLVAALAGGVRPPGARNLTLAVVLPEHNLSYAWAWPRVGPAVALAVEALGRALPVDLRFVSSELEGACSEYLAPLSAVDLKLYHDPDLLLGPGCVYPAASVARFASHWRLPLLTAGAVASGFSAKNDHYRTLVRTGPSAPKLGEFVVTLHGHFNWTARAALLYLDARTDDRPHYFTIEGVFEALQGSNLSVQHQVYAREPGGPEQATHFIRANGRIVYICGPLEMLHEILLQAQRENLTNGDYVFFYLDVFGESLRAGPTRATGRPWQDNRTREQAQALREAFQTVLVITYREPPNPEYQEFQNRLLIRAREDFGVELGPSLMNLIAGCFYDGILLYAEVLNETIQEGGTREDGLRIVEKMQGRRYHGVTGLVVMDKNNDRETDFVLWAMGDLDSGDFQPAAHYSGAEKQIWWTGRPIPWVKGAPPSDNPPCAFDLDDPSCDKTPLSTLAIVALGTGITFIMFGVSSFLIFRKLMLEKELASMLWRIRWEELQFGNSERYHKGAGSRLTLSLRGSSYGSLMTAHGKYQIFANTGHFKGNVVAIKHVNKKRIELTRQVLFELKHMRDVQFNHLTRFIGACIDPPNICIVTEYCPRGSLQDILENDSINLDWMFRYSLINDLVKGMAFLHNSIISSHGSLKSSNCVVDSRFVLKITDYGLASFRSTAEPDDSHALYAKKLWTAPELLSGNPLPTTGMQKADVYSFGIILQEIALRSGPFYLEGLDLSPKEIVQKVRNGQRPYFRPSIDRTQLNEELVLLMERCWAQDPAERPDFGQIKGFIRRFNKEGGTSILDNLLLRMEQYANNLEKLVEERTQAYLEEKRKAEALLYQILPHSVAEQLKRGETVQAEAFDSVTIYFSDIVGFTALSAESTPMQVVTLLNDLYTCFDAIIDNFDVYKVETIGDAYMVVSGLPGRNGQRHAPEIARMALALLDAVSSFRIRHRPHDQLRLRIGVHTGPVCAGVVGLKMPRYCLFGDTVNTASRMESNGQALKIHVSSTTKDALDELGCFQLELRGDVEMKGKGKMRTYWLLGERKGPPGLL
Atrial natriuretic peptide receptor 1 (Homo sapiens), sequence (P16066 whole entry, looked up): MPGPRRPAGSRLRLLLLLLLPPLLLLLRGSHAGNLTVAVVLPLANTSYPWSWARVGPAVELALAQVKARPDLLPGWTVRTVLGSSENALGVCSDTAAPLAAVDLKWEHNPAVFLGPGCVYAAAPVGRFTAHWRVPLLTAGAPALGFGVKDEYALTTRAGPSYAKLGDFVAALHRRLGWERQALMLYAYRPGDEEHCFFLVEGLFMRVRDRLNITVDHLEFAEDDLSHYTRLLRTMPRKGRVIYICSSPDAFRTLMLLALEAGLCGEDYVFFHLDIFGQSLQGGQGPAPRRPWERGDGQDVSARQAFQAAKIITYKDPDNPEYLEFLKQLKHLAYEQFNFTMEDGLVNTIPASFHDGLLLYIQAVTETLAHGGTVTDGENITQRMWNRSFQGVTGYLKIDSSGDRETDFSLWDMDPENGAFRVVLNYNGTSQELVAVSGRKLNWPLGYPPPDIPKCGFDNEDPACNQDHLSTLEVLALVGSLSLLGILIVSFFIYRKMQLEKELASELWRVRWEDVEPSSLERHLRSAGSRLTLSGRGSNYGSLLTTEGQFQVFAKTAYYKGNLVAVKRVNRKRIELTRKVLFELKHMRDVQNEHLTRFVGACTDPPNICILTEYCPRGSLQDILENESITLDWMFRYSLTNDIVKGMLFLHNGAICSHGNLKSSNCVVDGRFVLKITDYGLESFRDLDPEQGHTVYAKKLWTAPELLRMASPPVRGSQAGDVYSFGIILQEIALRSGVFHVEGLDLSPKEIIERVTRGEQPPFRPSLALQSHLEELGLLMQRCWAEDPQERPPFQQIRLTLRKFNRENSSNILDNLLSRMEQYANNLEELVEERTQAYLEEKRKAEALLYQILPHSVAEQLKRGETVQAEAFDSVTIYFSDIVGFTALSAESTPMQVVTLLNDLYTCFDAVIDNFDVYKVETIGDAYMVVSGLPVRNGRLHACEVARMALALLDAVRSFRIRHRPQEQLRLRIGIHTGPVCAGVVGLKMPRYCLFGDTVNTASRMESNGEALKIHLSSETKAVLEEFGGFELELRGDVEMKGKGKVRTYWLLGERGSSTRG

COc1ccc(CN(CCN(C)C)c2ccccn2)cc1
not listed: [14] | [15]
inactive: all other assays above

Cc1cccc(C)c1NC(=O)C(C)N (stereo not given)
inactive: all assays above

CCN(CC)CCNC(=O)c1cc(S(C)(=O)=O)ccc1OC
not listed: [9]
inactive: all other assays above

CN(C)CCN(Cc1cccs1)c1ccccn1
inactive: all assays above

CCc1cccc(N(C)C(N)=Nc2cccc3ccccc23)c1
not listed: [11] | [15]
inactive: all other assays above

NC(=O)c1cn(Cc2c(F)cccc2F)nn1
inactive: all assays above
